Mdm2-MdmX inh = human Mdm2/MdmX binding inhibition; hit rate 3% among 330,000; O15151+Q00987; inhibition, % at 8 µM; SaOS-2 split-luciferase Mdm2/MdmX complementation, luminescence;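 active = inhibition of at least 50% at 8 µM in the primary screen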
Target sequence (O15151 whole entry, looked up): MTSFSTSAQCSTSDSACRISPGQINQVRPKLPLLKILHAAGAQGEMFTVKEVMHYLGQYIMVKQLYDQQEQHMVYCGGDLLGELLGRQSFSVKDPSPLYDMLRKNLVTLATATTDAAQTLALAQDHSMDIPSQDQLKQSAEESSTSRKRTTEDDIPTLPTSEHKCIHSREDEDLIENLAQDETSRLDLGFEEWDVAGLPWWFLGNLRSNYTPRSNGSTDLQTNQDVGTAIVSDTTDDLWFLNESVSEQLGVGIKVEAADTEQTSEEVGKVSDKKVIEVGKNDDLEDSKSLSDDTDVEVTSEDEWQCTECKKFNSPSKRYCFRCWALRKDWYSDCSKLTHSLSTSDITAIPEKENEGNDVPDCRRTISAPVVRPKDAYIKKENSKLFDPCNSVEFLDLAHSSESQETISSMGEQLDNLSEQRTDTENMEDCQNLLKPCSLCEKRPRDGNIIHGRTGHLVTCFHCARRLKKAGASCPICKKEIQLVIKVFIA
Target sequence (Q00987 whole entry, looked up): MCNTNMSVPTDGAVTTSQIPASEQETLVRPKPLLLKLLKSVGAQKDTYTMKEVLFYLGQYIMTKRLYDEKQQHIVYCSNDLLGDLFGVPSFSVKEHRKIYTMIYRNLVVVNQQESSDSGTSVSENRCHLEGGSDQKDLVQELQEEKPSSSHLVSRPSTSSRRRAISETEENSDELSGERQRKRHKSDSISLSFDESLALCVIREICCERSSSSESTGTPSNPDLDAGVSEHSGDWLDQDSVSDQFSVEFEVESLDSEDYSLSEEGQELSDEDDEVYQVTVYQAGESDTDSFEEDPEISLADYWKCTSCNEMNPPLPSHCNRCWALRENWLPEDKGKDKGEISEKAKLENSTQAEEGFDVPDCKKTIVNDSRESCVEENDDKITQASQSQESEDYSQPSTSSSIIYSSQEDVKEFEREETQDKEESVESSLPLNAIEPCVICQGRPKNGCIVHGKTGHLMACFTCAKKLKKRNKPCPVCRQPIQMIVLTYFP
ABHD5-PLIN5 inh = inhibitors of human ABHD5-perilipin-5 interaction; Q00G26+Q8WTS1; Split G. princeps luciferase complementation, luminescence, 4 h; inhibition, % at 4 µM; hit rate 0.78% among 360,000;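 active = inhibition above the mean inhibition across every tested compound plus 3 SD, cut at about 22% in these data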;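 note: 0% = DMSO only wells and the 100% control is not disclosed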
Peg3 prom inh = inhibitors of Peg3 promoter. inhibition, % at 20 µM. AID 588405. HeLa PEG-Prom luciferase reporter, luminescence, overnight. hit rate 1.7% among 360,000;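 active = inhibition of at least 50% at 20 µM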
HIF-2a inh = blocks HIF-2a reporter activity. 786-0 RCC cells HIF-2a reporter, luciferase luminescence, overnight. hit rate 0.72% among 360,000. inhibition, % at 18.8 µM;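 active = inhibition of the luminescence signal of 40% or more relative to plate controls, in a single-dose primary screen at 18.75 µM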
KKLEB tox = reduces viability of KKLEB cystic fibrosis airway cells; KKLEB CF airway cells viability, ATPlite luminescence, overnight; stronger effect = lower value; cells stimulated with P. aeruginosa culture filtrate; activity change (cytotoxicity), % at 5 µM; hit rate 0.36% among 360,000;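 active = corrected activity change at or below -50% at 5 µM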
CF NFkB block = inhibitors of cystic fibrosis induced NF-kB. KKLEB NF-kB-GFP reporter, PAF-induced, GFP fluorescence overnight. inhibition, % at 5 µM. hit rate 0.86% among 360,000. AID 588850;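 active = at least 50% inhibition at 5 µM, scaled per plate between neutral and stimulator controls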;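 note: PAF is a Pseudomonas aeruginosa culture filtrate used as stimulus; plate controls were PAF-stimulated DMSO wells for no effect and unstimulated DMSO wells for full effect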
CF NFkB inh conf = CF NF-kB inhibition confirmation, single concentration; shares compounds with CF NFkB block; KKLEB CF airway cells, PAF-induced NF-kB-GFP fluorescence, overnight; hit rate 64% among 1,300; inhibition, % at 5 µM; AID 602472; in the data active = inhibition above about 40%;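 note: stimulus PAF is a Pseudomonas aeruginosa filtrate and not platelet activating factor; plate controls were DMSO wells with stimulus for no effect and unstimulated DMSO wells for full effect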
The depositor's hits bear a star. A selection: hits, their analogues and other compounds. The true share with any hit is near 4.6%.

Screening O=C(Nc1cccnc1)c1sc2cccc(F)c2c1Cl returned Mdm2-MdmX inh 18, ABHD5-PLIN5 inh -1, Peg3 prom inh -241, HIF-2a inh -304, KKLEB tox -9, CF NFkB block 53* and CF NFkB inh conf 54*.
For O=C(NCCC1=CCCCC1)C1CCC(CNc2nc(=S)[nH]c3ccccc23)CC1 (stereo not drawn) the results were Mdm2-MdmX inh 33, ABHD5-PLIN5 inh -9, Peg3 prom inh 40, HIF-2a inh 16, KKLEB tox -2 and CF NFkB block 4.
CCOC(=O)c1cc2c(=O)n3cccc(C)c3nc2n(Cc2ccco2)c1=NC(=O)c1ccc(C)cc1 was read as ABHD5-PLIN5 inh -7, Peg3 prom inh -13, HIF-2a inh 19, KKLEB tox -7 and CF NFkB block 6.
Clc1ccc(-c2csc3ncnc(N4CCc5ccccc5C4)c23)cc1 was read as Mdm2-MdmX inh 10, ABHD5-PLIN5 inh 7, Peg3 prom inh 35, HIF-2a inh 36, KKLEB tox -12, CF NFkB block 55* and CF NFkB inh conf 46*.
`CS(=O)(=O)c1ccc(C(=O)OCc2nnc(-c3ccccc3)o2)cc1[N+](=O)[O-]` gave ABHD5-PLIN5 inh 15, Peg3 prom inh 109*, HIF-2a inh 21, KKLEB tox -28, CF NFkB block 76* and CF NFkB inh conf 36.
Screening Cn1ccc2c(N3c4ccccc4CCc4ccccc43)cc3c(c21)C1CCC3O1 (stereo not drawn) returned ABHD5-PLIN5 inh -10, Peg3 prom inh -18, HIF-2a inh 7, KKLEB tox -17, CF NFkB block 85* and CF NFkB inh conf 15.
For CCN(C(=O)COC(=O)c1ccc([N+](=O)[O-])o1)c1cccc2ccccc12 the results were Mdm2-MdmX inh 3, ABHD5-PLIN5 inh -4, Peg3 prom inh 35, HIF-2a inh 11, KKLEB tox -16, CF NFkB block 66* and CF NFkB inh conf 18.
Screening CNCc1ccccc1Sc1cccc(O)c1 returned Mdm2-MdmX inh -6, ABHD5-PLIN5 inh 9, Peg3 prom inh -6, HIF-2a inh 14, KKLEB tox -3 and CF NFkB block 8.
`Cc1ccc(-c2n[nH]c(=S)n2/N=C/c2ccncc2)cc1` gave Mdm2-MdmX inh 17, ABHD5-PLIN5 inh 3, Peg3 prom inh -6, HIF-2a inh 17, KKLEB tox -17, CF NFkB block 56* and CF NFkB inh conf 85*.
COc1ccccc1Cc1c(-c2ccc(F)cc2)nc2c(C)cc(Br)cn12 was read as ABHD5-PLIN5 inh 0, Peg3 prom inh 32, HIF-2a inh -52, KKLEB tox 4, CF NFkB block 60* and CF NFkB inh conf 16.
Screening Cc1ccc(COc2ccc(CNCCCN3CCCCCC3=O)cc2)cc1 returned Mdm2-MdmX inh 17, ABHD5-PLIN5 inh 11, Peg3 prom inh -121, HIF-2a inh -41, KKLEB tox -6 and CF NFkB block -2.
Screening NC(=O)CN1CCN(Cc2ccc3c(c2)OCO3)CC1 returned Mdm2-MdmX inh 31, ABHD5-PLIN5 inh 1, Peg3 prom inh 7, HIF-2a inh 11, KKLEB tox 5 and CF NFkB block 1.
Cc1sc2ncnc(N3CCC(C(=O)N(C)CC(=O)Nc4ccccc4Cl)CC3)c2c1C was read as Mdm2-MdmX inh 26, ABHD5-PLIN5 inh 8, Peg3 prom inh 49, HIF-2a inh 22, KKLEB tox -3 and CF NFkB block 46.
`CCCC(=O)O[C@]1(C(=O)CCl)[C@@H](C)C[C@H]2[C@@H]3CCC4=CC(=O)C=C[C@]4(C)[C@@]3(F)C(=O)C[C@@]21C` gave Mdm2-MdmX inh 13, ABHD5-PLIN5 inh -3, Peg3 prom inh -2, HIF-2a inh 31, KKLEB tox -3, CF NFkB block 91* and CF NFkB inh conf 2.
Screening CCOc1ccccc1CNC(=O)c1ccc2c(c1)N(CC)CCS2 returned Mdm2-MdmX inh 6, ABHD5-PLIN5 inh -12, Peg3 prom inh 7, HIF-2a inh -28, KKLEB tox 2 and CF NFkB block -14.
For CCOc1ccc(-c2nc(N)ncc2Oc2ccc(OC)cc2)c(O)c1 the results were Mdm2-MdmX inh 14, ABHD5-PLIN5 inh 0, Peg3 prom inh 7, HIF-2a inh 5, KKLEB tox -15 and CF NFkB block 23.
O=C(NC1CCCCCC1)c1ccc(CS(=O)(=O)Cc2ccccc2F)o1 was read as Mdm2-MdmX inh -8, ABHD5-PLIN5 inh 2, Peg3 prom inh -13, HIF-2a inh -20, KKLEB tox -4 and CF NFkB block 20.
Screening Cc1cccc(C)c1C(O)c1ncc(-c2cccc(F)c2)[nH]1 (stereo not drawn) returned ABHD5-PLIN5 inh 0, Peg3 prom inh -1, HIF-2a inh 5, KKLEB tox -12 and CF NFkB block 23.
`O=C(CN1C(=O)NC2(CCCc3ccccc32)C1=O)c1ccc(F)c(F)c1` (stereo not drawn) gave Mdm2-MdmX inh 13, ABHD5-PLIN5 inh 3, Peg3 prom inh -7, HIF-2a inh 0, KKLEB tox -39, CF NFkB block 56* and CF NFkB inh conf 11.
`Cn1cc([N+](=O)[O-])c(C(=O)Nc2sc3c(c2C#N)CCC3)n1` gave Mdm2-MdmX inh 20, ABHD5-PLIN5 inh -8, Peg3 prom inh -41, HIF-2a inh -12, KKLEB tox -14, CF NFkB block 58* and CF NFkB inh conf -82.
For CC(=O)Oc1ccc(N(C(C)=O)S(=O)(=O)c2ccc(Cl)cc2)c2ccccc12 the results were Mdm2-MdmX inh 29, ABHD5-PLIN5 inh 3, Peg3 prom inh 4, HIF-2a inh 23, KKLEB tox -12, CF NFkB block 86* and CF NFkB inh conf 70*.
Screening COc1ccc(-c2cc(C(F)(F)F)nc(S(=O)(=O)CCC(=O)N3CCOCC3)n2)cc1 returned Mdm2-MdmX inh 45, ABHD5-PLIN5 inh 7, Peg3 prom inh 103*, HIF-2a inh -7, KKLEB tox -36, CF NFkB block 79* and CF NFkB inh conf 47*.
For Cc1ccc(NC(=O)C(OC(=O)c2cnc(C)cn2)c2ccccc2)c([N+](=O)[O-])c1 (stereo not drawn) the results were Mdm2-MdmX inh 16, ABHD5-PLIN5 inh 2, Peg3 prom inh -21, HIF-2a inh -27, KKLEB tox 6 and CF NFkB block -26.
CC1=C([N+](=O)[O-])C(c2ccccc2C(F)(F)F)NC(=O)N1C (stereo not drawn) was read as Mdm2-MdmX inh 4, ABHD5-PLIN5 inh 1, Peg3 prom inh -7, HIF-2a inh 9, KKLEB tox -17 and CF NFkB block -9.
Screening CN(C(=O)c1ccc(NC(=O)C2CCCN(C(=O)OC(C)(C)C)C2)cc1)C1CC1 (stereo not drawn) returned Mdm2-MdmX inh 16, ABHD5-PLIN5 inh 1, Peg3 prom inh 11, HIF-2a inh 9, KKLEB tox -14 and CF NFkB block 2.
`N#CC(C(O)c1ccccc1)N1CCOCC1` (stereo not drawn) gave ABHD5-PLIN5 inh 0, Peg3 prom inh 4, HIF-2a inh 9, KKLEB tox 7 and CF NFkB block 13.

Source: PubChem (several laboratories)
